Our source for the outcome and AC50 values is PubChem BioAssay (NCATS).

Calls of active or inactive are those of the source. Calls follow the shape of the full dose curve. Where a SMILES comes first, the peptide text is derived from it. Bridges are numbered along the chain shown (N, C = ends). [ ]: non-standard residue; d: D form. The star is where a group is joined. Dab(CH2SO3H) = N[C@@H](CCNCS(=O)(=O)O)C(=O)O; X1 = CC[C@@H](C)CCCCC(=O)*; Dab = NCC[C@H](N)C(=O)O

The conditions of this experiment: Ebola virus entry cell assay, ratio channel.
Take `NS(=O)(=O)c1cc(Cl)c(Cl)c(S(N)(=O)=O)c1`: the result was inactive.

With `Cc1nnc2n1-c1ccc(Cl)cc1C(c1ccccc1Cl)=NC2`, the result was inactive.

On to `CO[C@H]1C=CO[C@@]2(C)Oc3c(C)c(O)c4c(O)c(c5c(nc6cc(C)ccn65)c4c3C2=O)NC(=O)/C(C)=C\C=C[C@H](C)[C@H](O)[C@@H](C)[C@@H](O)[C@@H](C)[C@H](OC(C)=O)[C@@H]1C`, for which the outcome was inactive.

For `Nc1nc2[nH]cc(CCc3ccc(C(=O)N[C@@H](CCC(=O)O)C(=O)O)cc3)c2c(=O)[nH]1`, the outcome was inactive.

As to `CCC[C@@H]1C[C@@H](C(=O)N[C@@H]([C@H]2O[C@H](SC)[C@H](O)[C@@H](O)[C@H]2O)[C@H](C)Cl)N(C)C1`, the outcome was inactive.

Consider `COc1ccnc(CS(=O)c2nc3cc(OC(F)F)ccc3[nH]2)c1OC` (configuration not stated), for which the outcome was inactive.

As to `CN1C(=O)C(O)N=C(c2ccccc2)c2cc(Cl)ccc21` (configuration not stated), the outcome was inactive.

The term AC50 denotes the concentration at which the activity in the assay is half-maximal. With `N#Cc1ccc2c(c1)N(CCCN1CCC(O)CC1)c1ccccc1S2`, the AC50 was 22.4 µM (active).

On to `CC(C)NCC(O)c1ccc(NS(C)(=O)=O)cc1` (configuration not stated), for which the result was inactive.

In the case of `CC[C@@H](C)CCCCC(=O)N[C@@H](CCNCS(=O)(=O)O)C(=O)N[C@H](C(=O)N[C@@H](CCNCS(=O)(=O)O)C(=O)N[C@H]1CCNC(=O)[C@H]([C@@H](C)O)NC(=O)[C@H](CCNCS(=O)(=O)O)NC(=O)[C@H](CCNCS(=O)(=O)O)NC(=O)[C@H](CC(C)C)NC(=O)[C@@H](CC(C)C)NC(=O)[C@H](CCNCS(=O)(=O)O)NC1=O)[C@@H](C)O` (X1-[Dab(CH2SO3H)]T[Dab(CH2SO3H)][Dab][Dab(CH2SO3H)][dL]L[Dab(CH2SO3H)][Dab(CH2SO3H)]T; lactam 4-C), the outcome was inactive.

On to `Nc1ccn([C@@H]2O[C@H](CO)[C@@H](O)C2O)c(=O)n1` (some centres not stated), for which the outcome was inactive.

As to `COc1cc([C@@H]2c3cc4c(cc3C(O[C@@H]3O[C@@H]5CO[C@@H](C)O[C@H]5[C@H](O)[C@H]3O)C3COC(=O)[C@@H]32)OCO4)cc(OC)c1OP(=O)(O)O` (some centres not stated), the AC50 is 7.08 µM (active).
